How the values were obtained:
Assay in all cases: thermal shift delta Tm vs DMSO control; higher = stronger stabilization (binding)
Conditions in all cases: 12.5 µM; protein concentration 2 µM
LOC_OS02G45750-cb003 = system: LOC_OS02G45750-cb003
How it was run: (§1)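 Rice kinase domain constructs, made in E. coli and purified, were placed in 96-well plates at 2 μM in 19.5 μl of 100 mM potassium phosphate pH 7.5, 150 mM NaCl, 10% glycerol and 5 × SYPRO Orange, with compound in DMSO. A temperature ramp from 25°C to 95°C at 0.05°C/s was used for differential scanning fluorimetry. The melting temperature shift is a triplicate mean compared with DMSO-only protein, derived from Boltzmann fits.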

LOC_OS02G54510-cb004 = system: LOC_OS02G54510-cb004
How it was run: as §1

LOC_OS03G04050-cb001 = system: LOC_OS03G04050-cb001
How it was run: as §1

LOC_OS03G12390-cb001 = system: LOC_OS03G12390-cb001
How it was run: as §1

LOC_OS03G27990-cb004 = system: LOC_OS03G27990-cb004
How it was run: as §1

LOC_OS03G50450-cb001 = system: LOC_OS03G50450-cb001
How it was run: as §1

LOC_OS03G50810-cb003 = system: LOC_OS03G50810-cb003
How it was run: as §1

LOC_OS04G35114-cb001 = system: LOC_OS04G35114-cb001
How it was run: as §1

LOC_OS04G38480-cb003 = system: T1, LOC_OS04G38480-cb003
T1 sequence (whole entry): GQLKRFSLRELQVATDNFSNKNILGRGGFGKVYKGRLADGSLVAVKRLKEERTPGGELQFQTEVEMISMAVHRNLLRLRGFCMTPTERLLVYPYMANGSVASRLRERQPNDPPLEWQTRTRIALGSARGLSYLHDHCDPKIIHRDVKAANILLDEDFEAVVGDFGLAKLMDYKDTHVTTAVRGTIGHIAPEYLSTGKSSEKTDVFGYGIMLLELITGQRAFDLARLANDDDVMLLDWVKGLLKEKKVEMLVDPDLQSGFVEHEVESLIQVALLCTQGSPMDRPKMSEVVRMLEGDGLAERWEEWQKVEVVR
How it was run: as §1

LOC_OS04G41100-cb001 = system: T2, LOC_OS04G41100-cb001
T2 sequence (whole entry): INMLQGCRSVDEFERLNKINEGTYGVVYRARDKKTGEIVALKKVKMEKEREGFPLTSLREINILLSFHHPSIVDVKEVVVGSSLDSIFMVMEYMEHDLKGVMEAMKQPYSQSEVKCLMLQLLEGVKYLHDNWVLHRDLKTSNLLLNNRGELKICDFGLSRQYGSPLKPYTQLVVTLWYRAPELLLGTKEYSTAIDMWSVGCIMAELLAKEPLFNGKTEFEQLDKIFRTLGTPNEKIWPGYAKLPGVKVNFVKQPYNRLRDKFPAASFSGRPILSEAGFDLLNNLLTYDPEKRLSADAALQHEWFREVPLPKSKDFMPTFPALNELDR
How it was run: as §1
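Further: purified Escherichia coli-expressed rice kinase domain construct.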

Structure (SMILES)	thermal shift delta Tm (LOC_OS02G45750-cb003)	thermal shift delta Tm (LOC_OS02G54510-cb004)	thermal shift delta Tm (LOC_OS03G04050-cb001)	thermal shift delta Tm (LOC_OS03G12390-cb001)	thermal shift delta Tm (LOC_OS03G27990-cb004)	thermal shift delta Tm (LOC_OS03G50450-cb001)	thermal shift delta Tm (LOC_OS03G50810-cb003)	thermal shift delta Tm (LOC_OS04G35114-cb001)	thermal shift delta Tm (LOC_OS04G38480-cb003)	thermal shift delta Tm (LOC_OS04G41100-cb001)
CCn1c(=O)c(-c2cc[nH]n2)cc2c(C)nc(N)nc21	0.15 °C	0.22 °C	0.35 °C	0.21 °C	0.09 °C	0.05 °C	0.28 °C	0.94 °C	0.82 °C	0.15 °C
Cc1c(Cn2c(C)nc3c(C(=O)O)cc(N4CCOCC4)cc32)cccc1C(F)(F)F	0.34 °C	0.11 °C	0.14 °C	-0.17 °C	0.07 °C	0.48 °C	0.29 °C	0.99 °C	0.75 °C	0.4 °C
COc1cc2ncnc(Nc3ccc(F)c(Cl)c3)c2cc1NC(=O)/C=C/CN1CCCCC1	1.69 °C	0.71 °C	1.08 °C	0.21 °C	1.04 °C	1.79 °C	0.95 °C	1.15 °C	1.53 °C	0.71 °C
CCNC(=O)C#Cc1ccc2c(C(=Nc3ccc(CN(C)C)cc3)c3ccccc3)c(O)[nH]c2c1	7.14 °C	2.44 °C	-0.2 °C	1.25 °C	0.99 °C	0.07 °C	4.57 °C	9.15 °C	1.25 °C	4.14 °C
OCCn1cc(-c2cnc3nnn(Cc4ccc5ncccc5c4)c3n2)cn1	0.63 °C	0.54 °C	0.84 °C	-0.07 °C	0.33 °C	0.8 °C	0.22 °C	0.87 °C	-0.51 °C	0.57 °C
O=C1NC(=O)/C(=C/c2ccc3nccc(-c4ccncc4)c3c2)S1	1.29 °C	0.51 °C	0.38 °C	2.47 °C	0.28 °C	0.79 °C	0.4 °C	7.2 °C	1.96 °C	0.48 °C
Nc1[nH]nc2nnc(-c3c(-c4ccccc4)nn4ccccc34)cc12	1.41 °C	0.54 °C	0.66 °C	1.36 °C	0.56 °C	1.03 °C	0.41 °C	1.11 °C	0.15 °C	0.75 °C
CC(C)(O)CC(=O)NCCn1ccc2ncnc(Nc3ccc(Oc4cccc(C(F)(F)F)c4)c(Cl)c3)c21	0.62 °C	-0.25 °C	0.51 °C	1.74 °C	0.47 °C	0.94 °C	1.03 °C	0.12 °C	1.78 °C	0.52 °C
CN1CCN(c2ccc(OC(F)(F)F)c(Nc3ncc4c(n3)-c3c(c(C(N)=O)nn3CCO)CC4)c2)CC1	0.67 °C	-0.01 °C	0.33 °C	1.65 °C	-0.02 °C	-0.04 °C	0.54 °C	1.58 °C	-0.15 °C	0.74 °C
CN1CCN(C2CCN(C(=O)Nc3cc(Oc4ccc(NC(=O)C5(C(=O)Nc6ccc(F)cc6)CC5)c(F)c4)ccn3)CC2)CC1 [Golvatinib (E7050)]	0.4 °C	-0.38 °C	0.26 °C	0.04 °C	0.36 °C	0.52 °C	0.33 °C	0.27 °C	1.71 °C	1.78 °C
COc1ccc2c(c1)[C@]1(C[C@H]1c1ccc3c(/C=C/c4ccc(CN5C[C@@H](C)O[C@@H](C)C5)cc4)n[nH]c3c1)C(=O)N2	9.37 °C	-0.19 °C	0.73 °C	0.7 °C	0.36 °C	0.66 °C	4.68 °C	4.47 °C	4.28 °C	0.19 °C
O=C(O)c1cc(O)c2c(c1)[C@@H]([C@H]1c3cc(C(=O)O)cc(O)c3C(=O)c3c(O[C@@H]4O[C@H](CO)[C@@H](O)[C@H](O)[C@H]4O)cccc31)c1cccc(O[C@@H]3O[C@H](CO)[C@@H](O)[C@H](O)[C@H]3O)c1C2=O [Sennoside B]	0.1 °C	-0.47 °C	1.23 °C	0.74 °C	0.89 °C	0.17 °C	1.04 °C	0.32 °C	3.9 °C	0.24 °C
O=C1Nc2ccc(I)cc2/C1=C/c1cc(Br)c(O)c(Br)c1	0 °C	1.04 °C	0.81 °C	6.08 °C	2.06 °C	1.49 °C	4.01 °C	1.76 °C	-0.73 °C	0.75 °C
CONC(=O)c1ccccc1Nc1cc(Nc2cc(C)nn2C(C)C)ncc1Cl	1.44 °C	0.08 °C	0.47 °C	1.86 °C	0.55 °C	0.47 °C	1.12 °C	0.79 °C	2.41 °C	0.42 °C
CO[C@H]1C[C@@H]2CC[C@@H](C)[C@@](O)(O2)C(=O)C(=O)N2CCCC[C@H]2C(=O)O[C@H]([C@H](C)C[C@@H]2CC[C@@H](OC(=O)C(C)(CO)CO)[C@H](OC)C2)CC(=O)[C@H](C)/C=C(\C)[C@@H](O)[C@@H](OC)C(=O)[C@H](C)C[C@H](C)/C=C/C=C/C=C/1C	0.69 °C	-0.04 °C	0.5 °C	-0.26 °C	0.07 °C	0.44 °C	-0.05 °C	-0.13 °C	1.42 °C	0.7 °C
C=C[C@@](C)(/C=C/c1ccc(O)cc1)CCC=C(C)C [Bakuchiol]	-0.82 °C	-0.05 °C	0.71 °C	-0.13 °C	0.37 °C	0.04 °C	0.28 °C	0.46 °C	0.81 °C	0.44 °C
CNC(=O)c1cc(Oc2ccc3nc(N[C@@H]4CCCC[C@H]4O)sc3c2)ccn1	0.99 °C	-0.11 °C	0.37 °C	0.22 °C	0.15 °C	0.65 °C	0.6 °C	0.24 °C	1.59 °C	0.59 °C
COc1cc2ncnc(Nc3ccc(O)c(Br)c3)c2cc1OC	1.02 °C	0.71 °C	0.44 °C	4.5 °C	2.33 °C	-0.05 °C	2.28 °C	4.51 °C	2.11 °C	0.46 °C
Nc1nccc(Oc2ccc(NC(=O)c3c[nH]cc(-c4ccc(F)cc4)c3=O)cc2F)c1Cl	1.54 °C	0.77 °C	0.58 °C	0.55 °C	0.24 °C	0.31 °C	1.15 °C	0.58 °C	2.79 °C	3.39 °C
CCn1c(=O)c(-c2ccc(-c3cncs3)cc2Cl)cc2cnc(Nc3ccc(N4CCN(C)CC4)cc3)nc21	1.17 °C	0.43 °C	0.71 °C	-0.41 °C	0.34 °C	1.1 °C	0.27 °C	0.85 °C	0.15 °C	0.58 °C

Source: the supplement of paper PMC9694430
